# Source: PubChem BioAssay AID493169 (National Center for Advancing Translational Sciences (NCATS), 2011)
# Results filed as inconclusive are left out. Calls of active or inactive are those of the source. The call rests on the fitted dose curve; in most records, active means well fitted inhibition curve with a large enough effect; inconclusive means small, poorly fitted or top-dose-only effect; inactive means flat fitted curve, though single readings scatter.
# Assay: CHOP2 Reporter Counterscreen Assay for Inhibitors of Ubiquitin-specific Protease USP2a;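 further: activated enterokinase alone at 50 pM in a cell-free format rather than USP2a or CHOP2; nearly all actives have a fitted effect of over 55% in size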
# Conditions: purified enterokinase, fluorogenic substrate, 485/531 nm; series mostly up to 38.3 µM; activity change, negative = inhibition: at the top concentration
# In short: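 Cell-free counterscreen with pre-activated enterokinase alone (50 pM final) in 20mM Tris-HCl pH 8.0, 2mM CaCl2, 2mM beta-mercaptoethanol, 0.05% CHAPS; compound preincubation 30 min RT, reporter substrate 25nM final, fluorescence read after 10 min (Ex 485/Em 531).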
# On the % scale 0 is the no-effect control and ±100 the full control effect; potency means the concentration at half of the fitted maximal effect.
Compound,Potency,"activity change, negative = inhibition"
O=C(N/N=C/c1ccc(F)cc1)c1cc(-c2ccco2)nc2ccccc12,2.24 µM (active),–
COc1ccc(CN(Cc2cc3cc(C)ccc3[nH]c2=O)C(=O)N(C)C)cc1,–,-2.81% (inactive)
Cc1c(NC(=O)c2ccc(COc3ccc4ccccc4c3)o2)c(=O)n(-c2ccccc2)n1C,–,-9.92% (inactive)
Cc1ccc2c(c1)c1c3n2CCN(C(=O)Cn2c(-c4ccccc4)noc2=O)C3CCC1 (stereo not given),–,0.405% (inactive)
CN1CCN(CCCCOc2ccc(F)cc2)CC1,–,0.243% (inactive)
O=C(CSc1ncn[nH]1)Nc1ccc(Br)cc1F,–,3.28% (inactive)
O=C(c1ccccc1)N1CCN(C2C3CC4CC(C3)CC2C4)CC1 (stereo not given),–,-0.023% (inactive)
FC(F)(F)c1cnc2c(c1)Nc1ccccc1S2,–,7.72% (inactive)
Cc1nc2ccccc2c2oc(C(=O)NCCN3CCN(C)CC3)cc12,–,-12.2% (inactive)
Cc1ccc(S(=O)(=O)Nc2ccccc2-c2ccccc2NS(=O)(=O)c2ccc(C)cc2)cc1,–,-20.3% (inactive)
CSc1cccc(NC(=O)c2ccccc2N(C)S(C)(=O)=O)c1,–,3.92% (inactive)
O=C(NCCCN1CCCC1=O)c1cccc(N2CCCC2=O)c1,–,2.06% (inactive)
CC1=NN(c2ccc(C)cc2)C(=O)/C1=C/c1ccc(-c2cc([N+](=O)[O-])ccc2O)o1,11.2 µM (active),–
COC(=O)c1nnn(-c2nonc2N)c1CSc1ccccn1,–,0.244% (inactive)
Cc1cc(NC(=O)CN2C(=O)NC3(CCCCC3C)C2=O)no1 (stereo not given),–,-2.71% (inactive)
COc1cccc(OC)c1-c1nn2c(-c3cc(-c4ccccc4)n[nH]3)nnc2s1,5.62 µM (active),–
O=C1c2ccccc2CCC12N=NCC2c1ccc(Br)cc1 (stereo not given),–,-2.24% (inactive)
O=C(O)CC(C(=O)O)N1C(=O)/C(=C/C=C/c2ccco2)SC1=S (stereo not given),3.55 µM (active),–
COc1ccc2cc(CN(C(=O)Nc3ccccc3)C3CCCC3)c(=O)[nH]c2c1,–,-1.45% (inactive)
C=C(CCC(=O)c1ccccc1)C(=O)c1ccccc1,–,1.79% (inactive)

Compound,Potency,"activity change, negative = inhibition"
Cc1cc(NS(=O)(=O)c2ccc(Nc3nc(-c4ccc(C)c(C)c4)cs3)cc2)no1,–,-14.2% (inactive)
CCc1cc2c(=O)c(-n3cnc4ccccc43)coc2cc1O,–,-1.67% (inactive)
C#CCOCCOCCOCCNc1nc(N2CCN(C(=O)CCCCCCCCCCNC(=O)[C@@H](CCC(=O)O)n3cc(CCCCCN)nn3)CC2)nc(N2CCN(C(=O)CCCCCCCCCCNC(=O)[C@H](CCCCN)n3cc(C[C@@H](C)CC)nn3)CC2)n1,5.62 µM (active),–
Cc1cccc(-c2nnc3n2N=C(c2ccc(Br)cc2)CS3)c1,–,-1.47% (inactive)
COc1ccc(-c2csc(N3CCN(C(=O)c4ccco4)CC3)n2)cc1,–,4.54% (inactive)
CC(C)CC(c1nnnn1CC1CCCO1)N1CCN(c2nc3ccccc3s2)CC1 (stereo not given),–,-3.48% (inactive)
CC1=NC(C(F)(F)F)(C(F)(F)F)C2=C(CC(C)(C)CC2=O)N1Cc1ccco1,–,1.95% (inactive)
Cc1cc(C)cc(OCC(=O)Nc2ccc(N3CCCC3)cc2)c1,10 µM (active),–
Clc1ccccc1-c1nnc2sc(-c3cccs3)nn12,–,-19.6% (inactive)
O=C(COC(=O)/C=C/c1ccc(Cl)cc1)NC1CC1,–,1.41% (inactive)
CCOc1ccccc1C(=O)N[C@H](C(=O)Nc1ccc(OC)c(S(=O)(=O)N2CCOCC2)c1)C(C)C,–,0.625% (inactive)
COc1cc(C(=O)OC2CCCCC2=O)cc(OC)c1C (stereo not given),–,-5.18% (inactive)
CC(OC(=O)CN(C)S(=O)(=O)c1ccc(Cl)cc1)C(=O)Nc1ccc(N2CCOCC2)cc1 (stereo not given),–,1.51% (inactive)
O=C(CSc1ncccc1-c1nc2ccccc2[nH]1)Nc1ccc2c(c1)OCCO2,–,5.88% (inactive)
Cc1ccc(SCC(=O)NCC(C)C)cc1,–,6.35% (inactive)
CCOC(=O)c1c(NC(C)=O)sc2c1CCCNC2=O,–,0.0158% (inactive)
CCCSCCCNC(=O)CC1Oc2ccccc2NC1=O (stereo not given),–,-2.32% (inactive)
COc1ccc(S(=O)(=O)N2CCCC2C(=O)NCc2cccs2)cc1 (stereo not given),–,4.72% (inactive)
COC(=O)c1[nH]c(=O)c2ccccc2c1OCc1ccccc1,–,3.7% (inactive)
CCCCC1NC(C(=O)O)CS1 (stereo not given),–,2.37% (inactive)
